Reference: the supplement of paper PMC12645437, “Orthogonal IMiD-Degron Pairs Induce Selective Protein Degradation in Cells” (ACS Chemical Biology, 2025)
The full ranking holds about 8,300 sequences; the median of “log2 fold change of degron read counts, EGFP-low vs EGFP+ sorted cells (limma voom), compound-induced degradation” is about -1.1, and the highest 2% start at about 3.2. Shown is part of a subset that was picked to be rich in the highest values.

Biological target: T1, CRBN, Q96SW2
T1 chain: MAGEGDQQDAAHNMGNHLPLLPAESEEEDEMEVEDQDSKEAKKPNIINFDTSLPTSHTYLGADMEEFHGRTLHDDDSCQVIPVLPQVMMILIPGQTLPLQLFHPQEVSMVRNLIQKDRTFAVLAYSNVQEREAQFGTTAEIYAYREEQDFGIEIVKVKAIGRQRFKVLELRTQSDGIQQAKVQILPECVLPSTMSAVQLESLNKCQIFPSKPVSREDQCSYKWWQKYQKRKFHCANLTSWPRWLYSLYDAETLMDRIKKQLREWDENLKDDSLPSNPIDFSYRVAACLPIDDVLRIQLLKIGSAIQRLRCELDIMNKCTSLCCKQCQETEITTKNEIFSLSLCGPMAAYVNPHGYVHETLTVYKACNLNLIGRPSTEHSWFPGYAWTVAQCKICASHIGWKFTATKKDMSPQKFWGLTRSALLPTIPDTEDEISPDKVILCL
Assay: log2 fold change of degron read counts, EGFP-low vs EGFP+ sorted cells (limma voom), compound-induced degradation; higher = more compound-induced degradation of the degron-EGFP fusion; degrons are variants of IKZF1/3 zinc finger 2; compound dose not given here
Details: Jurkat, 18 h

[1] = compound: compound 19 (5-tert-butyl-thalidomide)
[2] = compound: compound 22 (5-morpholino-thalidomide)
[3] = compound: compound 33 (diphenyl IMiD analogue)
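Also: pooled lentiviral library of zinc finger degron-EGFP fusions in mCherry-positive Jurkat cells, FACS-sorted after compound exposure, with degron abundance counted by next-generation sequencing.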

FWCPICGAYFTQKGNLLRHIKL [46F_47W_49P_50I_52G_53A_54Y_55F_67L_, Q9UKT9]
log2 fold change of degron read counts [1]: 2.72
log2 fold change of degron read counts [2]: 2.69
log2 fold change of degron read counts [3]: 2.4
log2 fold change of degron read counts (compound: thalidomide): 0.973

FYCPICGAYFTQKGNLLRHIKL [46F_47Y_49P_50I_52G_53A_54Y_55F_67L_, Q9UKT9]
log2 fold change of degron read counts [1]: 3.26
log2 fold change of degron read counts [2]: 3.12
log2 fold change of degron read counts [3]: 2.39
log2 fold change of degron read counts (compound: thalidomide): 1.01

FICPICGAYFTQKGNLLRHIKL [46F_47I_49P_50I_52G_53A_54Y_55F_67L_, Q9UKT9]
log2 fold change of degron read counts [1]: -0.481
log2 fold change of degron read counts [2]: 2.03
log2 fold change of degron read counts [3]: 1.75
log2 fold change of degron read counts (compound: thalidomide): 1.86

FVCPICGAYFTQKGNLLRHIKL [46F_47V_49P_50I_52G_53A_54Y_55F_67L_, Q9UKT9]
log2 fold change of degron read counts [1]: 0.319
log2 fold change of degron read counts [2]: 1.86
log2 fold change of degron read counts [3]: 1.7
log2 fold change of degron read counts (compound: thalidomide): 2.59

LECPICGFPCTQKGNLLRHIKL [46L_47E_49P_50I_52G_53F_54P_55C_67L_, Q9UKT9]
log2 fold change of degron read counts [1]: -1.29
log2 fold change of degron read counts [2]: -1.77
log2 fold change of degron read counts [3]: -0.153
log2 fold change of degron read counts (compound: thalidomide): 1.04

FGCNQCGHHFTQKGNLLRHIKL [46F_47G_49N_50Q_52G_53H_54H_55F_67L_, Q9UKT9]
log2 fold change of degron read counts [1]: -2.24
log2 fold change of degron read counts [2]: -2.34
log2 fold change of degron read counts [3]: -1.76
log2 fold change of degron read counts (compound: thalidomide): -1.83

FGCEICGHTFTQKGNLLRHIKL [46F_47G_49E_50I_52G_53H_54T_55F_67L_, Q9UKT9]
log2 fold change of degron read counts [1]: -3.25
log2 fold change of degron read counts [2]: -2.98
log2 fold change of degron read counts [3]: -3.48
log2 fold change of degron read counts (compound: thalidomide): -3.14

FMCEICGHIFTQKGNLLRHIKL [46F_47M_49E_50I_52G_53H_54I_55F_67L_, Q9UKT9]
log2 fold change of degron read counts [1]: -2.42
log2 fold change of degron read counts [2]: -2.92
log2 fold change of degron read counts [3]: -1.97
log2 fold change of degron read counts (compound: thalidomide): -2.73

LQCNQCGFNCTQKGNLLRHIKL [46L_47Q_49N_50Q_52G_53F_54N_55C_67L_, Q9UKT9]
log2 fold change of degron read counts [1]: -2.28
log2 fold change of degron read counts [2]: -2.12
log2 fold change of degron read counts [3]: -2.51
log2 fold change of degron read counts (compound: thalidomide): -1.67

FHCPICGHHFTQKGNLLRHIKL [46F_47H_49P_50I_52G_53H_54H_55F_67L_, Q9UKT9]
log2 fold change of degron read counts [1]: -1.89
log2 fold change of degron read counts [2]: -2.04
log2 fold change of degron read counts [3]: -1.22
log2 fold change of degron read counts (compound: thalidomide): -1.88

FDCNVCGAQFTQKGNLLRHIKL [46F_47D_49N_50V_52G_53A_54Q_55F_67L_, Q9UKT9]
log2 fold change of degron read counts [1]: -1.58
log2 fold change of degron read counts [2]: -1.29
log2 fold change of degron read counts [3]: -0.82
log2 fold change of degron read counts (compound: thalidomide): -0.778

FVCEQCGAGFTQKGNLLRHIKL [46F_47V_49E_50Q_52G_53A_54G_55F_67L_, Q9UKT9]
log2 fold change of degron read counts [1]: -1.4
log2 fold change of degron read counts [2]: -0.248
log2 fold change of degron read counts [3]: 0.586
log2 fold change of degron read counts (compound: thalidomide): 1.2

FKCPICGHRFTQKGNLLRHIKL [46F_47K_49P_50I_52G_53H_54R_55F_67L_, Q9UKT9]
log2 fold change of degron read counts [1]: -2.63
log2 fold change of degron read counts [2]: -2.88
log2 fold change of degron read counts [3]: -3.36
log2 fold change of degron read counts (compound: thalidomide): -2.52

FQCDICGAFFTQKGNLLRHIKL [46F_47Q_49D_50I_52G_53A_54F_55F_67L_, Q9UKT9]
log2 fold change of degron read counts [1]: -2.31
log2 fold change of degron read counts [2]: -1.64
log2 fold change of degron read counts [3]: 0.643
log2 fold change of degron read counts (compound: thalidomide): 0.872
